About 83,000 compounds went through this panel and 20% of them were active in at least one assay; those are over-represented in the sample as a whole.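 Single-concentration screen, 48 h exposure, 96-well plates. Endpoint: percent growth. Below 10 = active.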 Calls of active or inactive are those of the source.
system: HL-60(TB) leukemia; experiment: NCI-60 one-dose screen, 48 h (100 = growth as untreated, 0 = no growth, -100 = all killed); settings: 10 µM unless noted

SMILES	growth
COc1ccc(-c2nc(SCCC(C)C)nc(N/N=C\c3cccc(Cl)c3)c2C#N)cc1	82% (inactive)
COc1ccc(C2C3=C(COC3=O)N(CCO)c3cc4c(cc32)OCO4)cc1OC (stereo not given)	65.7% (inactive)
[N-]=[N+]=NCC1OC(n2cnc3c(NC(=O)Nc4ccccc4)ncnc32)C2OC(=O)CC12 (stereo not given)	87.3% (inactive)
COc1cc(C(=O)c2c(N)ncn2-c2ccccc2)cc(OC)c1OC	77.5% (inactive)
CCCCCCCCCCCCOc1ccccc1C=O	89.9% (inactive)
CCCCCc1c(C)[nH]c(/C=C2\N=C(c3ccc[nH]3)C=C2Oc2ccc(OC)cc2)c1C	-39% [100 µM] (active)
N#CSCC1CC(O)(c2ccccc2)CC(c2ccc(F)cc2)O1 (stereo not given)	-38.7% (active)
O=C(CCCCC(=O)Nc1ccc2c(c1)/C(=C/c1ccc[nH]1)C(=O)N2)NO	107% (inactive)
COc1cc(-c2nn(-c3ccc(NC(=O)Nc4cc(C(F)(F)F)cc(C(F)(F)F)c4)cc3)cc2-c2ccncc2)ccc1Cl	4.78% (active)
COc1ccc(CN2CCC(N3CCCC3=O)c3cc(Cl)ccc32)cc1 (stereo not given)	80.2% (inactive)
CCOC(=O)C(Cc1cc(I)c(O)c(I)c1)NC(=O)c1ccccc1 (stereo not given)	90.2% (inactive)
N#Cc1cccc(NC(=O)c2cc(-c3ccc(F)cc3F)ccc2O)c1	-19.1% (active)
O=[N+]([O-])c1ccc(Sc2cccc[n+]2[O-])c2nonc12	-49.1% (active)
CC(=O)Nc1ccc(OC(=O)c2ccccc2O)cc1	102% (inactive)
C=CC[P+](c1ccccc1)(c1ccccc1)c1ccccc1	4.03% (active)
COc1cc(NC(=O)C2=C(C)NC(C)=C(C(=O)Nc3cc(OC)c(Cl)cc3OC)C2c2cccc([N+](=O)[O-])c2)c(OC)cc1Cl	15.5% (inactive)
O=C(CCCCCCSc1nc(-c2ccccc2)cc(-c2ccccc2)n1)NO	-33.2% (active)
O=C1c2c(c3c4ccccc4n(CCCCCCBr)c3c3[nH]c4ccccc4c23)C(=O)N1O	-41.7% (active)
O=S(=O)(NCCCNc1nccc(-c2c(-c3ccc(F)cc3)nc3sccn23)n1)c1ccc2ccccc2c1	34.8% (inactive)
CN1CCN(c2ccc3cc(-c4nc5ccccc5[nH]4)c(=O)oc3c2)CC1	73% (inactive)

SMILES	growth
C=C1C(=O)O[C@H]2[C@H]1CC/C(COC(=O)C(C)c1ccc(CC(C)C)cc1)=C\CC[C@@]1(C)O[C@@H]21 (stereo not given in full)	-9.46% (active)
COc1c(O)cc2c(c1CC=C(C)C)OC(=O)c1c(cc(O)c(CC=C(C)C)c1O)O2	31% (inactive)
CNc1ccc2c(c1)c1ccccc1n2C	93.7% (inactive)
COc1cc(C(=O)N2CCN(C(=O)c3ccco3)CC2)c(N)cc1OCc1ccccc1	99.8% (inactive)
C=CCNc1nc(NN2C(=O)c3cccc4cccc(c34)C2=O)nc(-n2cnc3ccccc32)n1	93.9% (inactive)
C=C1C(=O)O[C@H]2[C@H]1CC/C(COC(=O)c1ccc(C(=O)O)s1)=C\CC[C@@]1(C)O[C@@H]21	-31.4% (active)
COc1ccc2[nH]cc(-c3nc(-c4cn(C)c5ccncc45)cs3)c2c1	82.3% (inactive)
Cc1ccc(S(=O)(=O)c2nc(-c3ccccc3)oc2SCC(N)=O)cc1	65.3% (inactive)
CCc1ccc(CNCC(O)c2ccccc2)cc1 (stereo not given)	95.7% (inactive)
COC(=O)c1cc2c(/C=C3/NC(=S)NC3=O)coc2n1C	100% (inactive)
COc1cc(CNS(=O)(=O)c2ccc(C)cc2)ccc1OCc1cn(-c2ccc(F)cc2)nn1	114% (inactive)
NC(=S)N/N=C(/c1cccs1)C1CC1	79.9% (inactive)
CCCN1CCN(c2ccc3nc(-c4ccc5nc(-c6ccc(OCC)cc6)[nH]c5c4)[nH]c3c2)CC1	16.9% (inactive)
Cc1cc(OCCO)cc(C)c1Cl	100% (inactive)
Oc1ccc(CCC2CCNc3ccccc32)cc1 (stereo not given)	86.9% (inactive)
CC1=C(/C=C/C(C)=C/C=C/C(C)=C/C(=O)Nc2ccc(O)cc2)C(C)(C)CCC1	-32.3% (active)
CC(C)(C)n1cc(-c2ccnc(NCCNS(=O)(=O)c3ccc(O)cc3)c2)c(-c2cccc(O)c2)n1	101% (inactive)
COc1ccc(Cn2c(Br)c3c(c2-c2cc(OC)c(OC)c(OC)c2)CCc2sc(N)nc2-3)cc1	-14.5% (active)
O=C(NCCc1ccccn1)OCc1nc2nc(Cl)nc(N3CCOCC3)c2[nH]1	-47.6% (active)
Cc1ccc(NC(=O)c2sc3nc4c(cc3c2N)C(=O)CCC4)cc1Cl	106% (inactive)
